# Compound activity deposited in PubChem BioAssay by National Center for Advancing Translational Sciences (NCATS).
# ASM inhibitor: Inhibitors of Secretory Acid Sphingomyelinase (S-ASM): qHTS; placental ASM, HMU-PC fluorogenic substrate, 60 min; Sphingomyelin phosphodiesterase (Homo sapiens), P17405; actives 0.006% (n = 340,000); Potency, µM (highest dose often 57.5 µM), for the others: at the highest dose activity change, negative = inhibition, usual class: inhibitors; active = well fitted inhibition curve with a large enough effect; inconclusive = small, poorly fitted or top-dose-only effect; inactive = no such curve, though single readings can be large or run the other way; also: potency is read from the fitted curve at half-maximal effect
#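 HMU-PC0 cleavage (9 uM final) by human placental ASM, 60 min at 37 °C following 10 min compound exposure at RT; stopped at pH 10, fluorescence Ex 386/Em 447 nm.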
# TSHR antag: Antagonists of the Thyroid Stimulating Hormone Receptor: HTS campaign | Thyrotropin receptor (Homo sapiens), P16473 | TSHR-expressing cells, TSH-stimulated cAMP HTRF, 2 h; stronger effect = lower value | activity change, negative = inhibition, % at 11.5 µM | actives 0.2% (n = 330,000) | AID 504810, 2011;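 active = activity change below a set negative limit, meaning inhibition stronger than a set level, cut at about -70% in these data; inconclusive = activity change between two set negative limits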; also: % is scaled to controls: 0 for no effect and ±100 for the full control effect
# Target sequence (P16473 whole entry, looked up): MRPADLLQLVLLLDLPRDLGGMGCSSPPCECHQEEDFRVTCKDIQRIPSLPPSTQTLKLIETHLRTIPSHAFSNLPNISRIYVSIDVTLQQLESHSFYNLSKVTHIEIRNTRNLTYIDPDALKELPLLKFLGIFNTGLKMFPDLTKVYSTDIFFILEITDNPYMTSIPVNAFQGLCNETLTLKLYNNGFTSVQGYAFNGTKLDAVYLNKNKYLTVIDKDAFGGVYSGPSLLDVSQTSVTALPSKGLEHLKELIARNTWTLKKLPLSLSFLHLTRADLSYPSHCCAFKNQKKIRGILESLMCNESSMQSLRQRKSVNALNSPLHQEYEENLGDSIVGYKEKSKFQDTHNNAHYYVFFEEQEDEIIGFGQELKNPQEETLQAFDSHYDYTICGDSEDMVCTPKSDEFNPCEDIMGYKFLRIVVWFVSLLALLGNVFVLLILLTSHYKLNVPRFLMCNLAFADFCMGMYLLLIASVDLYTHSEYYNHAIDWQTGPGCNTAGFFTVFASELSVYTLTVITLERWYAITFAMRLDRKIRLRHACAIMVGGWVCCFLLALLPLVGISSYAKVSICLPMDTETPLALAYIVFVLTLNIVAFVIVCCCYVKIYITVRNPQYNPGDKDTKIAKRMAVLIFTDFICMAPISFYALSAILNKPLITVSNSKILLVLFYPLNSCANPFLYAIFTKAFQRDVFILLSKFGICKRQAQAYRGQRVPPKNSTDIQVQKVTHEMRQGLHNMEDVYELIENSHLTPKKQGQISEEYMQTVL
#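 TSHR-expressing cells, 200/well, pre-treated with compound, then stimulated with EC80 TSH (4nM final) for 2 hours at 37 deg C. cAMP measured by competitive HTRF: anti-cAMP cryptate antibody in lysis buffer plus cAMP-d2, read after 30 minutes at room temperature.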
# gsp agonist: qHTS for Agonist of gsp, the Etiologic Mutation Responsible for Fibrous Dysplasia/McCune-Albright Syndrome: qHTS. AID 624287, 2012. gsp mutant cells, cAMP HTRF, 30 min. Potency, µM (series often up to 76.9 µM), inactives show at the top dose activation (cAMP increase), hits mostly activators. actives 0.13% (n = 340,000); active = well fitted activation curve with a large enough effect; inconclusive = small, poorly fitted or top-dose-only effect, or another doubt; inactive = no such curve, though single readings can be large or run the other way; cell line not stated here;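 also: phosphodiesterase inhibitor Ro 20-1724 added with compounds to block cAMP breakdown; potency is read from the fitted curve at half-maximal effect; nearly all actives have a fitted effect of over 60% in size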
#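 Cells stably selected in G418 were plated at 2000/well, grown 16-24 hr, then given compounds in DMSO with the PDE inhibitor […] (300 uM solution added) for 30 min at 37C; cAMP was read by HTRF.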
# gsp antag: qHTS for Antagonists of gsp, the Etiologic Mutation Responsible for Fibrous Dysplasia/McCune-Albright Syndrome: qHTS | gsp-mutant cells, cAMP HTRF, 30 min | Potency, µM (titrated, usually from 76.9 µM), for inactives: at the highest dose activity change, negative = inhibition, actives largely listed as inhibitors | actives 0.4% (n = 340,000) | AID 624288, 2012; calls by dose curve; cell line not stated here;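 also: intracellular cAMP measured with PDE inhibitor Ro 20-1724 present during compound exposure; potency is read from the fitted curve at half-maximal effect; % is scaled to controls: 0 for no effect and ±100 for the full control effect; nearly all actives have a fitted effect of over 65% in size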
#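 G418-selected cells were plated in DMEM/10% FBS for 16-24 h at 37C, then treated with compounds plus the PDE inhibitor […] (300 uM solution added) for 30 min at 37C. Intracellular cAMP was measured by HTRF after 30 min lysis at room temperature.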
# Numbers without * were called inactive; ? = inconclusive; / = no result given; [ ] = dose if it differs, or a comment. Sampled rows, rich in hits. Any-hit rate of the full collection: about 0.63%.
SMILES,ASM inhibitor,TSHR antag,gsp agonist,gsp antag
O=C(Nc1ccc(-n2cccc2)cc1)C1CC1,6%,2,-2%[15.4 µM],11µM*
C=CCc1cccc(C=NNC(=O)CN2CCN(Cc3ccccc3)CC2)c1O,/,-16,/,/
NS(=O)(=O)c1ccc(NC(=O)COc2ccc(Cl)cc2)cc1,3%,1,?,10%
Cc1nc2sccn2c(=O)c1Br,7%,28,29%,11%
O=C(/C=C/c1cccc(Cl)c1)c1ccc([N+](=O)[O-])o1,6%,-81*,/,-14%
N#C/C(=C\c1cc2c(cc1Br)OCO2)c1ccc(C(=O)O)cc1,9%,-1,3%,?
O=c1cc(-c2c(F)c(F)c(F)c(F)c2F)oc2ccccc12,-2%,-13,12%,12%
COc1cc(C(=O)NNC(=O)c2ccc(NC(=O)C(C)(C)C)cc2)cc(OC)c1OC,4%,8,4%[15.4 µM],-3%
CC(C)Cn1c(N)c(C(=O)COC(=O)c2cc(F)cc(F)c2)c(=O)n(C)c1=O,0%,-3,-12%,?
Cc1cc(C)c(C#N)c(SCC(=O)Nc2ccc(S(=O)(=O)Nc3ncccn3)cc2)n1,46%,16,-7%[15.4 µM],-11%
CCOC(=O)c1cnc2ccc(OCC)cc2c1NCc1cccnc1,/,-3,-9%[15.4 µM],?
CN(C(=O)CSc1ncnc2ccccc12)C1CCS(=O)(=O)C1 (stereo unspecified),-2%,19,13µM*,8%
COc1ccc(-c2nn(-c3ccccc3)cc2/C=N/NC(=O)c2ccc(Br)o2)cc1,-5%,-95*,2%,?
CCOCCn1c(=O)c2c(nc3n2CCN3c2ccc(C)c(C)c2)n(C)c1=O,/,-2,/,/
COc1ccccc1-c1nnc(SC(C(=O)c2c[nH]c3ccccc23)c2ccccc2)n1C (stereo unspecified),-18%,0,5%,35µM*
CC1CCCC(C)N1C(=O)COC(=O)Cc1ccc(Cl)cc1 (stereo unspecified),-2%,21,-22%,6%
COc1ccc(/C=C/c2c(-c3ccc(OC)cc3)sc3cc(OC)c(OC)cc23)cc1,25%,4,/,5%
O=C(NNc1ccc([N+](=O)[O-])cc1[N+](=O)[O-])c1ccco1,-7%,-11,1%,35µM*
CC1(C)CC(=O)C2=C(C1)NC1=C(C(=O)c3ccccc31)C2c1cc([N+](=O)[O-])ccc1O (stereo unspecified),?,-4,14µM*,-12%
CCOc1ccc(-c2csc(/C(C#N)=C\c3ccc(O)c([N+](=O)[O-])c3)n2)cc1,-17%,-83*,-35%,-93%
COc1ccc(-c2oc3ncn4nc(Cc5ccccc5)nc4c3c2-c2ccc(OC)cc2)cc1,238%,2,-36%,10µM*
CS(=O)(=O)Nc1ccc(C2=NN(C(=O)c3ccco3)C(c3cccc(F)c3)C2)cc1 (stereo unspecified),-3%,13,-23%,?
Fc1ccc(CSc2ccc3nnc(-c4cccs4)n3n2)cc1,2%,0,12%,32µM*
Cc1nc2ccccc2nc1SCC(=O)N1CCC(C)CC1,0%,2,10µM*,12%
O=C(Nc1ccc(F)cc1)c1cncs1,5%,-8,14%[15.4 µM],11%
SMILES,ASM inhibitor,TSHR antag,gsp agonist,gsp antag
Cc1nc2ccc([N+](=O)[O-])cc2c(=O)n1Cc1cccc(F)c1,-2%,-7,14µM*,10%
CCCCOC(=O)c1ccc(NC(=O)c2c(OC)cccc2OC)cc1,-1%,-14,11µM*,-17%
CCCCSc1nnc(CCCCCNC(=O)OC(C)(C)C)o1,2%,-24,4%,35µM*
COc1cc(NC(=O)C(C)C)ccc1NC(=O)c1ccco1,5%,-93*,-35%,-1%
O=[N+]([O-])c1ccc(NC(=S)NCCc2ccccc2)cc1,-5%,?,-5%[15.4 µM],-21%
O=C(CSc1nc(O)cc(=O)n1-c1ccccc1)Nc1ccc2c3c(cccc13)CC2,4%,-23,-16%[15.4 µM],7.1µM*
Cc1ccc(NC(=O)Cn2nnc(C(=O)NCCc3ccccc3)c2N)c(C)c1,-1%,-107*,5%,6%
